# Source: PubChem BioAssay
# TDP1 cell noCPT: qHTS for Inhibitors of human tyrosyl-DNA phosphodiesterase 1 (TDP1): qHTS in cells in absence of CPT; DT40 Tdp1-/- hTDP1 cells, no CPT, ATP luminescence, 48 h; Potency, µM (series often up to 46.2 µM), inactives show top-dose activity change, negative = growth inhibition, hits mostly inhibitors; 420,000 compounds, 15% hits; AID 686978, 2013; also: potency is read from the fitted curve at half-maximal effect; nearly all actives have a fitted effect of over 55% in size
#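 No-CPT arm: Tdp1-/-;hTDP1 DT40 cells (400/well) plus compounds, incubated ≥48 hr at 37 °C. Readout CellTiter-Glo luminescence.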
# IL-1B inflam inh: blocks inflammasome-driven IL-1 beta release. THP-1 LPS/ATP IL-1B secretion, AlphaLISA, 16 h; hits give low values. activity change, % at 57.5 µM. 360,000 compounds, 4.7% hits; in the data active = activity change below about -50%; inconclusive = mostly about -30% to -49%
#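 THP-1 cells pretreated 1 hr with compounds (up to 57.5 uM final), then stimulated with LPS (250 ng/mL final) plus ATP (1.25 mM final); secreted IL-1B measured by AlphaLISA after 16 hr, decreased signal indicating inhibition.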
# HT1080 IDH1KD tx: HT-1080 IDH1 knockdown cell toxicity (counter line). HT-1080 IDH1 knockdown viability, ATP luminescence, 48 h. Potency, µM (series often up to 46.1 µM), without a hit: at the top dose activity, negative = toxicity, most hits filed as cytotoxic. 360,000 compounds, 2% hits;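 also: potency is read from the fitted curve at half-maximal effect; 0% = DMSO wells and -100% = cell-free medium wells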
#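 Using the IDH1-knockdown HT-1080 line run in the same batch and compound series as the NT line, viability after 48 h at 37 °C was determined by CellTiter-Glo luminescence and expressed as % activity.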
# TDP1 cell CPT: DT40-hTDP1 cell growth loss with CPT; Potency, µM (titrated, usually from 46.2 µM), for the others: at the highest dose activity change, negative = growth inhibition, usual class: inhibitors; 420,000 compounds, 12% hits; AID 686979; chicken DT40 Tdp1-/-;hTDP1 cells + 20 nM CPT, ATP luminescence, 48 h; also: potency is read from the fitted curve at half-maximal effect; nearly all actives have a fitted effect of over 55% in size
#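 Chicken DT40 Tdp1-/- cells complemented with human TDP1, 400 cells/well, exposed to compounds plus 20 nM camptothecin for at least 48 h at 37 C; viability read as ATP content by CellTiter-Glo luminescence.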
# HT1080NT lethal: kills 2HG-producing HT-1080-NT fibrosarcoma cells | HT-1080-NT fibrosarcoma viability, CellTiter-Glo ATP luminescence, 48 h | AID 686970 | 360,000 compounds, 1.6% hits | Potency, µM (series often up to 46.1 µM), inactives show top-dose activity, negative = less viability, hits mostly cytotoxic;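 also: NT is the 2HG producing partner of a matched IDH1 knockdown line; potency is read from the fitted curve at half-maximal effect; 0% = DMSO-treated cells and -100% = media-only wells without cells; nearly all actives have a fitted effect of over 55% in size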
#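 HT-1080-NT; 750 cells/well; 5% FBS RPMI; 48 h compound, 37 degrees C; CellTiter-Glo luminescence; curve fitting and curve-class assignment.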
# Numbers without * were called inactive; i = inactive; u = inconclusive; x = not tested or not shown. Compounds with a hit are over-represented: about 19% of the library has one in this group of screens. Unless noted, calls follow the shape of the dose curve; as a rule, active = well fitted curve in the direction sought with a large enough effect; inconclusive = small, poorly fitted or top-dose-only effect, or another doubt; inactive = no such curve, though single readings can be large; an effect the other way counts as inactive or inconclusive. Unless noted, % is scaled to controls: 0 for no effect and ±100 for the full control effect.
SMILES,TDP1 cell noCPT,IL-1B inflam inh,HT1080 IDH1KD tx,TDP1 cell CPT,HT1080NT lethal
OC(c1ccc2ccccc2c1)c1ncc(-c2cccc3ccccc23)[nH]1 (stereo unspecified),u,u,26µM*,u,18µM*
CCOc1ccc(C(=O)NCCc2sc(-c3cccc(F)c3)nc2C)cc1OCC,u,x,x,18µM*,x
CC(C)(C)c1ccc(C(=O)N2CCC2(C)C(=O)Nc2ccc3nc[nH]c3c2)cc1 (stereo unspecified),18µM*,-18,-22%,15µM*,-5%
CC(C)C[C@@H](CO)N1CCN(Cc2cccnc2)CCC1=O,11%,19,-6%,u,12%
Cc1ccc(C(C[N+](=O)[O-])c2c(-c3ccccc3O)[nH][nH]c2=O)cc1 (stereo unspecified),2.9µM*,-102*,9.2µM*,3.3µM*,u
N#Cc1c(Cl)nc2c(c1C#N)CCCC2,18µM*,-4,-3%,6%,3%
COc1ccccc1NC(=O)CN(c1ccc([N+](=O)[O-])cc1)S(=O)(=O)c1ccccc1,-20%,1,-4%,11%,3%
Cc1c(NS(=O)(=O)c2ccc3c(c2)NC(=O)CC(=O)N3)cccc1[N+](=O)[O-],1%,16,11%,-5%,13%
CN(C)CCC[C@@]1(c2ccc(F)cc2)OCc2cc(C#N)ccc21,u,-23,-20%,u,-9%
CCCCn1nnc(NC(=S)NC(=O)c2ccc(-c3cccc(Cl)c3Cl)o2)n1,23µM*,10,1%,10µM*,-3%
N#CCCn1cc(C=C(C#N)C#N)c(-c2ccc(Cl)cc2)n1,u,-28,-7%,16µM*,-13%
Cn1cnc([N+](=O)[O-])c1Cl,u,-95*,12%,u,12%
CC1CC(C)CN(C(=O)Cn2ncc3c([nH]c4ccccc43)c2=O)C1 (stereo unspecified),u,27,-15%,u,3%
O=C(c1ccco1)[C@@H]1[C@@H]2C(=O)N(c3ccc(F)cc3)C(=O)[C@@H]2[C@H]2C=Cc3ccccc3N21,18µM*,-18,-14%,6.5µM*,-15%
CC1(C(=O)NCc2ccccc2Br)CCN1Cc1c(F)cccc1F (stereo unspecified),u,-21,-18%,u,-13%
O=C(O)CCC(=O)N1CCN(c2ncccn2)CC1,-1%,18,19%,-16%,14%
COCCNC(=O)C1(C)CCCN(Cc2ccc(Cl)c(Cl)c2)C1 (stereo unspecified),16µM*,14,7%,21µM*,24%
C(=N/N1CCN(c2ccccc2)CC1)/c1ccncc1,u,-3,-2%,u,-4%
COc1cccc(-c2cnc(C(O)c3ccc(SC)cc3)[nH]2)c1 (stereo unspecified),16µM*,15,-16%,u,8%
CC(=O)Nc1ccc(NC(=O)C2Cc3c(-c4cccc(C(C)=O)c4)ccnc3O2)cc1 (stereo unspecified),-19%,30,-1%,2%,-1%
Cn1cc(CN2CCc3sccc3C2)c(-c2ccccc2F)n1,-26%,14,21%,-3%,-7%
COc1ccc2c(c1)CCc1c(C(=O)N3CC4(C)CC3CC(C)(C)C4)noc1-2 (stereo unspecified),u,-22,u,16µM*,u
COc1ccccc1NC(=O)CCc1nc2sc3c(c2c(=O)[nH]1)CCCC3,2.9µM*,23,-19%,12µM*,-27%
CNc1cccc2c1C(=O)c1ccccc1C2=O,u,-52*,-1%,-23%,-1%
CCOc1ccc(N(CC(=O)N2CCN(c3ccccc3OC)CC2)S(=O)(=O)c2ccc(F)cc2)cc1,u,i,-9%,u,0%
COc1cc([C@H]2c3[nH]c4ccccc4c3C[C@H]3C(=O)N4[C@@H](c5cc(OC)c(OC)c(OC)c5)c5[nH]c6ccccc6c5C[C@H]4C(=O)N23)cc(OC)c1OC,2.9µM*,5,15µM*,4.6µM*,12µM*
CC(COc1ccccc1)OC(=O)Nc1ccccc1 (stereo unspecified),-1%,18,0%,-2%,0%
COc1ccc(S(=O)(=O)NCC2(N3CCOCC3)CCCCC2)cc1OC,-17%,-4,7%,-8%,5%
CC(=O)NC(c1ccccc1)c1nc(-c2cccc(C#N)c2)cs1 (stereo unspecified),u,-25,1%,u,0%
Cc1cc(C)cc(NC(=O)c2cc(CN3CCCC3)on2)c1,-10%,x,x,6%,x
